Results taken from the supplement of paper PMC4466140.

Each binder was assayed against AgAbp1 (assay: SPOT peptide array binding signal intensity (averaged, normalized) (arbitrary units (background-subtracted, floor 0; scale differs between SH3 domains)); higher = stronger binding of the SH3 domain to the peptide).
In short: (§1)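 The binding signal is the normalized, background-subtracted spot intensity averaged over replicates; its arbitrary units differ between domains. It was obtained by incubating 10 μg/ml GST-fused SH3 domains from four yeast species overnight at 4°C in TBS-based blocking buffer on cellulose membranes with synthetic 15-mer peptides, cysteines replaced by serines, then detecting with anti-GST antibody, HRP anti-mouse secondary and luminol.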

Binder	SPOT peptide array binding signal intensity
TKPTPPPKPSHLKPK	784

These binders were tested against AgBbc1 in the same assay as above.
In short: as §1

Binder	SPOT peptide array binding signal intensity
TKPTPPPKPSHLKPK	125

What follows are binders tested against AgBem1-D1 in the same assay as above.
In short: as §1

Binder	SPOT peptide array binding signal intensity
TKPTPPPKPSHLKPK	≤ 0

These binders were tested against AgBzz1-D1 in the same assay as above.
In short: as §1

Binder	SPOT peptide array binding signal intensity
TKPTPPPKPSHLKPK	150

These binders were tested against AgBzz1-D2 in the same assay as above.
In short: as §1

Binder	SPOT peptide array binding signal intensity
TKPTPPPKPSHLKPK	13

These binders were tested against AgCyk3 in the same assay as above.
In short: as §1

Binder	SPOT peptide array binding signal intensity
TKPTPPPKPSHLKPK	0.5

Each binder was assayed against AgFus1 in the same assay as above.
In short: as §1

Binder	SPOT peptide array binding signal intensity
TKPTPPPKPSHLKPK	≤ 0

What follows are binders tested against AgHof1 in the same assay as above.
In short: as §1

Binder	SPOT peptide array binding signal intensity
TKPTPPPKPSHLKPK	3.5

Each binder was assayed against AgHse1 in the same assay as above.
In short: as §1

Binder	SPOT peptide array binding signal intensity
TKPTPPPKPSHLKPK	18

What follows are binders tested against AgLsb1 in the same assay as above.
In short: as §1

Binder	SPOT peptide array binding signal intensity
TKPTPPPKPSHLKPK	0.5

Each binder was assayed against AgLsb4 in the same assay as above.
In short: as §1

Binder	SPOT peptide array binding signal intensity
TKPTPPPKPSHLKPK	≤ 0

What follows are binders tested against AgMyo5 in the same assay as above.
In short: as §1

Binder	SPOT peptide array binding signal intensity
TKPTPPPKPSHLKPK	≤ 0

Each binder was assayed against AgNbp2 in the same assay as above.
In short: as §1

Binder	SPOT peptide array binding signal intensity
TKPTPPPKPSHLKPK	≤ 0

The binders below were run against AgRvs167 in the same assay as above.
In short: as §1

Binder	SPOT peptide array binding signal intensity
TKPTPPPKPSHLKPK	2.67

The binders below were run against AgSho1 in the same assay as above.
In short: as §1

Binder	SPOT peptide array binding signal intensity
TKPTPPPKPSHLKPK	72

What follows are binders tested against AgSla1-D1-D2 in the same assay as above.
In short: as §1

Binder	SPOT peptide array binding signal intensity
TKPTPPPKPSHLKPK	≤ 0

What follows are binders tested against AgSla1-D3 in the same assay as above.
In short: as §1

Binder	SPOT peptide array binding signal intensity
TKPTPPPKPSHLKPK	≤ 0

Each binder was assayed against CaAbp1-D1 in the same assay as above.
In short: as §1

Binder	SPOT peptide array binding signal intensity
TKPTPPPKPSHLKPK	655

Each binder was assayed against CaAbp1-D2 in the same assay as above.
In short: as §1

Binder	SPOT peptide array binding signal intensity
TKPTPPPKPSHLKPK	1210

The binders below were run against CaBbc1 in the same assay as above.
In short: as §1

Binder	SPOT peptide array binding signal intensity
TKPTPPPKPSHLKPK	159

Each binder was assayed against CaBem1-D1 in the same assay as above.
In short: as §1

Binder	SPOT peptide array binding signal intensity
TKPTPPPKPSHLKPK	≤ 0

What follows are binders tested against CaBzz1-D1 in the same assay as above.
In short: as §1

Binder	SPOT peptide array binding signal intensity
TKPTPPPKPSHLKPK	1030

What follows are binders tested against CaBzz1-D2 in the same assay as above.
In short: as §1

Binder	SPOT peptide array binding signal intensity
TKPTPPPKPSHLKPK	357

What follows are binders tested against CaCyk3 in the same assay as above.
In short: as §1

Binder	SPOT peptide array binding signal intensity
TKPTPPPKPSHLKPK	≤ 0

What follows are binders tested against CaFus1 in the same assay as above.
In short: as §1

Binder	SPOT peptide array binding signal intensity
TKPTPPPKPSHLKPK	≤ 0

What follows are binders tested against CaHof1 in the same assay as above.
In short: as §1

Binder	SPOT peptide array binding signal intensity
TKPTPPPKPSHLKPK	1.5

Each binder was assayed against CaHse1 in the same assay as above.
In short: as §1

Binder	SPOT peptide array binding signal intensity
TKPTPPPKPSHLKPK	5.75

The binders below were run against CaLsb1 in the same assay as above.
In short: as §1

Binder	SPOT peptide array binding signal intensity
TKPTPPPKPSHLKPK	0.5

Each binder was assayed against CaLsb4 in the same assay as above.
In short: as §1

Binder	SPOT peptide array binding signal intensity
TKPTPPPKPSHLKPK	≤ 0

Each binder was assayed against CaMyo5 in the same assay as above.
In short: as §1

Binder	SPOT peptide array binding signal intensity
TKPTPPPKPSHLKPK	1

These binders were tested against CaNbp2 in the same assay as above.
In short: as §1

Binder	SPOT peptide array binding signal intensity
TKPTPPPKPSHLKPK	≤ 0

These binders were tested against CaRvs167 in the same assay as above.
In short: as §1

Binder	SPOT peptide array binding signal intensity
TKPTPPPKPSHLKPK	4

The binders below were run against CaRvs167-3 in the same assay as above.
In short: as §1

Binder	SPOT peptide array binding signal intensity
TKPTPPPKPSHLKPK	6

What follows are binders tested against CaSho1 in the same assay as above.
In short: as §1

Binder	SPOT peptide array binding signal intensity
TKPTPPPKPSHLKPK	44.5

These binders were tested against CaSla1-D1-D2 in the same assay as above.
In short: as §1

Binder	SPOT peptide array binding signal intensity
TKPTPPPKPSHLKPK	9.5

The binders below were run against CaSla1-D3 in the same assay as above.
In short: as §1

Binder	SPOT peptide array binding signal intensity
TKPTPPPKPSHLKPK	0.5

These binders were tested against ScAbp1 in the same assay as above.
In short: as §1

Binder	SPOT peptide array binding signal intensity
TKPTPPPKPSHLKPK	1010
